# Experimental data: PubChem BioAssay AID493201 (National Center for Advancing Translational Sciences (NCATS), 2011)
# Results filed as inconclusive are left out. Entries that show only a call come without a potency. Active and inactive are the calls of the source. Calls come from the whole dose curve; as a rule, active = well fitted activation curve with a large enough effect; inconclusive = small, poorly fitted or top-dose-only effect; inactive = no such curve, though single readings can be large or run the other way.
# Assay: qHTS Assay for Identifying a Potential Treatment of Ataxia-Telangiectasia: Secondary assay (no NCS) hit validation;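 note: phosphorylated KAP1 signal as a proxy for ATM-like kinase activity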
# Settings: A-T patient fibroblasts, AlphaLISA, no DNA damage added, 90 min; series mostly up to 76.9 µM
# Excerpt: NIH Chemical Genomics Center [NCGC]
# NIH Molecular Libraries Probe Centers Network [MLPCN]
# Assay Submitter (PI): Wei Zheng and Yosef Shiloh
# Ataxia-telangiectasia (A-T) is a devastating and progressive disease for which, there is no cure. Although A-T is a multisystem disease, it is stereotyped characterized by its neurological symptoms such as truncal ataxia, due to cerebellar cortical degeneration of the Purkinje and granule cells. Other symptoms of A-T are telangiectasias (dilated blood vessels), primary immunodeficiency, marked sensitivity to ionizing radiation (IR), chromosomal instability and predisposition to cancer.
# The underlying genetic cause of A-T is null mutations in the ATM (A-T mutated) gene. ATM is a nuclear serine/threonine kinase that functions as a master regulator of the cellular responses to double strand breaks (DSBs) in the DNA. Upon activation by DSBs, ATM phosphorylates a plethora of downstream targets, including KAP-1 on […]. KAP-1 phosphorylation occurs shortly in response to DSBs and mediates global chromatin relaxation, which facilitates DSB repair. To screen for small molecules that will compensate for the loss of ATM in cells derived from A-T patients, we monitored KAP-1 phosphorylation as a readout for ATM-like activity using an AlphaLISA assay. This secondary assay omits NCS, which creates double-stranded DNA breaks.
# Step,Parameter,Value,Description
# 1. Cell Plating, 3 ul, 500 cells/well in OPTI-MEM, 1% FBS, 1% Pen/Strep
# 3. Library compounds, 23 nl, 76.7 - 0.61uM dilution series final concentration
# 4. Incubation, 60 min, 37C, 5% CO2, 95% humidity
# 6. Incubation, 30 min, 37C, 5% CO2, 95% humidity
# 7. Reagent, 1 ul, Premixed detection reagents and lysis buffer
# 8. Reagent, 1 ul, 0.6% Antifoam A
# 9. Incubation, 6 hr, 25C, 95% humidity
# 10. Readout, EnVision, EnVision plate reader. AlphaScreen 1536-well protocol
# Cells were plated using medium-binding white solid-bottom tissue culture treated Kalypsys plates. Multidrop dispense of 3 uL of F2112 (hTERT immortalized A-T patient fibroblast cells). Detection reagent and lysis buffer was 3.75nM Rab-a-pKAP1 antibody bound to 75 ng/ul AlphaScreen SA donor bead, 3.75 nM Biot-M-a-KAP1 antibody bound to AlphaLISA protein A acceptor bead, 0.5x protease inhibitor cocktail and 0.25x PerkinElmer lysis buffer. EnVision protocol for 1536-well AlphaScreen read (30ms excitation, 100ms read), about 10 min/plate.
# Potency is the fitted concentration of half-maximal effect.
row,Structure (SMILES),Potency
1,COC(=O)c1ccc2[nH]c3cccc(/C(=C/c4ccccc4)c4ccccc4)c3c2c1,inactive
2,O=C(N/N=C/c1cccc2ccccc12)c1cccnc1,inactive
3,CC12CCC(C(=O)NNc3ccc([N+](=O)[O-])cc3)(OC1=O)C2(C)C (stereo not given),inactive
4,Oc1ccc(-c2nccc(-c3ccc(F)cc3)n2)cc1,5.82 µM (active)
5,S=c1[nH]nc(C2CCCCC2)n1/N=C/c1ccc(Br)cc1,inactive
6,CC1C(c2ccccc2)N(C)C(c2ccccc2)CC1(O)c1ccccc1 (stereo not given),13 µM (active)
7,COc1cccc(OC)c1C(=O)NC(=O)Nc1c(C)cccc1C,inactive
8,CCC(C)NC(=O)c1cn(CCOC)c(=O)c2c1c1ccccc1n2C (stereo not given),inactive
9,COc1ccccc1[C@H]1C(c2cccc(Cl)c2)=NN(c2ccccc2)[C@@H]1CO,inactive
10,Cc1ccc(C2(C)NC(=O)N(CC(=O)Nc3ccccc3N3CCCC3)C2=O)cc1 (stereo not given),inactive
11,C=CCSc1nc2ccccc2n1C(=O)/C=C/c1cc(OC)c(OC)c(OC)c1,inactive
12,COc1ccc(C2(C)CC(C)(C)Nc3ccccc32)cc1 (stereo not given),inactive
13,O=C(Nc1ccc([N+](=O)[O-])cc1)c1cc2ccccc2nc1Cl,inactive
14,O=C1C(Cl)=C(Nc2ccc3cn[nH]c3c2)C(=O)c2ccccc21,1.3 µM (active)
15,COc1ccc(-c2csc(-c3ccc(O)cc3)n2)cc1,inactive
16,CC1CCCC(C)N1CCCNC(=O)Cn1ncc2c3ccccc3n(C)c2c1=O (stereo not given),14.6 µM (active)
17,CCn1nc(C)c(CNC(=O)c2cc(COc3ccc(F)cc3Cl)on2)c1C,inactive
18,COc1ccc(CCn2c(S)nc3ccccc3c2=O)cc1,41.2 µM (active)
19,COc1ccc(-n2c(C)cc(=O)[nH]c2=O)cc1,inactive
20,CC(C)c1ccc(C(C(=O)NC2CCCCC2)N(C(=O)c2ccccn2)c2cccnc2)cc1 (stereo not given),inactive

row,Structure (SMILES),Potency
1,COc1ccc(N2CCN(C(=O)c3cc4cc(Cl)ccc4[nH]3)CC2)cc1,inactive
2,COc1cccc(OCCc2c(C)n[nH]c2C)c1,inactive
3,CNC(=O)c1ccc(-c2sc3nc(N4CCOCC4)c4c(c3c2N)CC(C)(C)OC4)o1,29.2 µM (active)
4,CCOc1ccccc1CNC(=O)Cn1c(=O)oc2ccccc21,32.8 µM (active)
5,CCOC(=O)CN(C(=O)CSc1nnc(COc2ccc(OC)cc2)n1CC)c1ccccc1,inactive
6,COc1ccc(/C=N/Nc2nc(=O)[nH]nc2C)cc1OC,inactive
7,CSc1nc(SCC(=O)O)c2c3c(sc2n1)COC(C)(C)C3,inactive
8,CCN(CC)S(=O)(=O)c1ccc(Cl)c(NC(=O)CCCCl)c1,inactive
9,O=[N+]([O-])c1ccc(F)cc1F,32.8 µM (active)
10,COc1cccc(CN(C)CC(=O)NCc2ccc(F)cc2)c1OC,inactive
11,CCc1oc(C(=O)OC)cc1CSC(=N)N,inactive
12,NCC(=O)c1cccc2ccc[n+]([O-])c12,inactive
13,O=C(/C(=C/c1ccc(Cl)cc1)c1nc2ccccc2[nH]1)c1cccs1,inactive
14,OC(CN1CCCCC1)Cn1c2ccc(Cl)cc2c2cc(Cl)ccc21 (stereo not given),inactive
15,CCCCN(c1nc2ccccc2nc1Cl)S(=O)(=O)c1ccc(C)cc1,inactive
16,O=C(O)c1ccc(-c2nc3ccccc3s2)o1,inactive
17,CCc1ccc(NC(=O)CNCc2ccc(OC)c(OC)c2)cc1,inactive
18,C=CCN1C(=O)/C(=C/C(=O)OC)S/C1=N\NC(=O)c1ccccc1,inactive
19,CCOC(=O)C1CCN(C(=O)c2cc3cc(Cl)ccc3[nH]2)CC1,inactive
20,N#Cc1c(-c2ccccc2)cc(-c2ccccc2)[nH]c1=O,inactive
